# Screens deposited in PubChem BioAssay by National Center for Advancing Translational Sciences (NCATS).
# Most compounds without a hit are left out; they make up all but 2.4% or so of the library.
# FUS suppressor = rescues growth of FUS-expressing yeast | S. cerevisiae FUS-expressing, growth rescue, OD600, 24 h | Potency, µM (titrated, usually from 76.6 µM), actives largely listed as activators | 390,000 compounds, 0.24% hits;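 further: plate controls were DMSO vehicle for no effect and reference control for full effect; nearly all actives have a fitted effect of over 55% in size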
#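 Toxicity suppression screen in FUS-yeast. Cells induced with 2% galactose, starting OD 0.005, treated 24hr at 30C with compounds at multiple final concentrations; growth by OD600.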
# Mito fusion act = mitochondrial division inhibition or fusion activation; S. cerevisiae fusion-defective mutant growth rescue, CellTiterGlo 48 h; 320,000 compounds, 0.23% hits; Potency, µM (doses to about 46.1 µM), without a hit: at the highest dose growth rescue (activation), most hits filed as activators; AID 485298; further: % of control where 0% means no effect; nearly all actives have a fitted effect of over 45% in size
#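 Yeast fusion mutant, YPEG (non-fermentable carbon), compound, 48 h at 37C non-permissive; CellTiterGlo added, 10 min RT, luminescence read. Rescued growth = division inhibition.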
# Abeta rescue = compounds reversing amyloid beta toxicity in yeast. yeast expressing A-beta42, growth rescue, OD600, 48 h; response scale: 0% DMSO, 100% iron-clioquinol control. Potency, µM (series often up to 46.1 µM), hits mostly activators. 410,000 compounds, 0.063% hits. AID 1347071; further: nearly all actives have a fitted effect of over 55% in size
#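 Yeast growth medium received pinned compounds, then yeast cells expressing toxic A-beta were added; plates incubated at 30 C for 48 hr. Growth read as absorbance at 600 nm, normalized to DMSO and equimolar FeCl3 plus clioquinol controls.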
# A-T KAP1 phos = potential ataxia-telangiectasia treatment; F2112 A-T fibroblasts, KAP-1 phosphorylation AlphaLISA; neocarzinostatin DNA damage 30 min before lysis; Potency, µM (doses to about 57.5 µM), without a hit: top-dose activation, hits mostly activators; 320,000 compounds, 0.19% hits; AID 485349; further: % of control where 0% means no effect; nearly all actives have a fitted effect of over 45% in size
#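 hTERT-immortalized A-T patient fibroblasts (F2112), 500 cells/well in OPTI-MEM, 1% FBS, got compounds for 60 min, then NCS for 30 min at 37C. Lysates were then assayed for phospho-KAP-1 by AlphaLISA (anti-pKAP1 donor, anti-KAP1 acceptor beads), 6 hr at 25C.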
# TDP43 rescue = TDP-43 toxicity inhibition in yeast; 410,000 compounds, 1.8% hits; Potency, µM (doses to about 46.1 µM), inactives show at the top dose growth rescue (activation), most hits filed as activators; AID 652104; TDP-43 expressing yeast growth rescue, BacTiter-Glo, 24 h; further: % of control where 0% means no effect; nearly all actives have a fitted effect of over 50% in size
#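 Readout is BacTiter-Glo luminescence of cell growth, so inhibitors register as activators. TDP-43-expressing yeast at OD600=0.02 in galactose medium, after raffinose pregrowth to mid-log, were incubated with compound for 24 hr at 30 deg C.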
# aSyn yeast inh = inhibitors of alpha-synuclein toxicity in yeast; AID 652106; 370,000 compounds, 0.14% hits; Potency, µM (top dose mostly 46.1 µM), for inactives: at the top dose growth rescue (activation), actives largely listed as activators; Yeast expressing alpha-synuclein, growth rescue, BacTiter-Glo, 24 h; further: % of control where 0% means no effect; nearly all actives have a fitted effect of over 65% in size
#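 Screening used galactose-induced yeast with toxic alpha-synuclein levels, exposed to compound for 24 hr at 30 deg C. Cell growth, read with BacTiter-Glo luminescence, gave the measured signal.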
# * marks the source's active call; other numbers are inactive results; i = inactive; ? = inconclusive; / = no result shown. The call rests on the fitted dose curve; in most records, active means well fitted curve in the direction sought with a large enough effect; inconclusive means small, poorly fitted or top-dose-only effect, or another doubt; inactive means no such curve, though single readings can be large; an effect the other way counts as inactive or inconclusive. Potency means the concentration at half of the fitted maximal effect.
SMILES,FUS suppressor,Mito fusion act,Abeta rescue,A-T KAP1 phos,TDP43 rescue,aSyn yeast inh
COc1cc2ncc(S(=O)(=O)c3ccccc3)c(N3CCCC(C)C3)c2cc1OC (stereo not drawn),?,23%,i,-4%,28µM*,-1%
COc1ccc(OC)c(NC(=O)Cn2ccc3ccccc3c2=O)c1,i,/,i,/,10%,/
Cc1ccc(C)c(CN2C(=O)c3ccccc3S(=O)(=O)c3ccc(C(=O)N4CCOCC4)cc32)c1,28µM*,/,i,/,9%,/
CCCCNC(=S)N1CCC(Cc2ccccc2)CC1,i,-3%,18µM*,3%,11%,-9%
CCOC(=O)NNc1ccccc1,i,1%,i,-3%,-19%,-4%
Clc1cccc(Nc2c3c(nc4ncnn24)CCC3)c1,i,8%,i,/,26%,18%
O=C(O)CC1CC(O)CCC1=O (stereo not drawn),i,/,i,/,3%,-1%
CC[C@H](C)C1OC(=O)[C@@H](C)[C@@H](CC)NC(=O)[C@H](C)N(C)C(=O)C(C)(C)C(=O)C(C)NC(=O)[C@H](Cc2ccc(OC)cc2)N(C)C(=O)[C@H](C(C)C)N(C)C(=O)CNC(=O)[C@H](CC(C)C)N(C)C(=O)CNC1=O (stereo partly drawn),?,/,i,/,-5%,14%
CCOC(=O)[C@@]12CCC3=C1N(CCC3)C(=O)[C@H](CC(=O)N1CCSCC1)C2,i,/,/,/,/,/
O=C(c1cccs1)N1CCN(c2nc3c(F)cc(F)cc3s2)CC1,i,11%,i,7%,?,13%
COc1ccc(NC(=O)C(C2CC2)n2c(=O)c(-c3cc4ccccc4[nH]3)nc3ccccc32)cc1 (stereo not drawn),?,/,i,/,15%,14µM*
Cc1ccc(/C=C2\SC(N3CCCCC3)=NC2=O)cc1,i,-4%,i,0%,10µM*,0%
COc1ccc2nc(N(Cc3cccnc3)C(=O)COc3ccccc3)sc2c1,i,/,i,/,16µM*,/
COc1ccc2nc(C)cc(Nc3ccc(C(=O)O)cc3)c2c1,i,12%,i,10µM*,10%,?
COc1ccc(C(=O)N(C)[C@H]2C[C@H]3c4[nH]c5cccc(-c6ccccc6)c5c4CCN3C[C@H]2[C@H](C)O)cc1,i,/,/,/,/,/
COc1ccc(C(=O)N[C@@H]2CC[C@@]34CCCN3C(=O)CCC[C@H]4[C@H]2C)cc1,i,/,/,/,/,/
CCCOc1ccc(-c2csc3ncn(Cc4ccc(C(=O)O)cc4)c(=O)c23)cc1,i,7%,i,-4%,25µM*,-60%
O=C(NCCc1ccccc1)c1ccc2nc(N3CCOCC3)sc2c1,i,-1%,i,-6%,?,0%
COc1ccc(C(C)=O)cc1CSc1nnc(Nc2ccc(C)cc2C)s1,i,16µM*,i,-2%,20µM*,?
CC(C)c1cnc2c(c1SCC(=O)Nc1cccc([N+](=O)[O-])c1)c(=O)n(C)c(=O)n2C,i,/,i,/,11µM*,/
O=S(=O)(NCCc1csc(-c2cccnc2)n1)c1ccc(F)cc1,/,-1%,i,-3%,14µM*,-13%
c1ccc2oc(-c3csc(NCC4CCCO4)n3)cc2c1 (stereo not drawn),i,-6%,i,8%,11µM*,-2%
Cc1nn(CCC(=O)NNC(=O)Nc2ccc(Cl)cc2)c(C)c1[N+](=O)[O-],i,/,/,/,/,/
CC[C@@H](CCCCCC#N)CCC(=O)N(c1ccccc1)c1ccccc1,i,/,/,/,/,/
N/C(=N\OC(=O)c1cccc(F)c1)c1cccc([N+](=O)[O-])c1,i,1%,i,1%,?,-4%
O=C(CSc1nnc(-c2ccco2)o1)c1ccccc1Cl,22µM*,5%,i,-4%,?,-4%
Cc1ccc([N+](=O)[O-])cc1-c1[nH]c(-c2ccc(O)c(O)c2)nc1-c1ccccc1,20µM*,5%,i,-5%,17%,0%
